Screening results from PubChem BioAssay.
BAZ2B block – inhibitors of human BAZ2B bromodomain. 4.4% of 360,000 active. Potency, µM (highest dose often 114 µM), without a hit: at the highest dose activity change, negative = inhibition, hits mostly inhibitors. Q9UIF8. AlphaScreen BAZ2B-H3K14Ac peptide displacement; further: potency means the concentration at half of the fitted maximal effect; on the % scale 0 is the no-effect control and ±100 the full control effect; nearly all actives have a fitted effect of over 60% in size
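Complex of BAZ2B and biotin-H3K14Ac (50 nM apiece) forms over 30 min at RT, then faces library compounds up to 110 uM for another 30 min; AlphaScreen beads added, 20 min dark incubation, luminescence read.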
HP1b chromo inh – blocks HP1-beta chromodomain binding to methylated histone tails. P83916. Potency, µM (titrated, usually from 114 µM), without a hit: at the top dose activity change, negative = inhibition, usual class: inhibitors. 0.56% of 390,000 active. AlphaScreen HP1-beta / biotin-H3K9me3 peptide binding; further: potency means the concentration at half of the fitted maximal effect; nearly all actives have a fitted effect of over 70% in size
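Compound inhibition of the preformed complex between 50 nM HP1-beta and 50 nM biotinylated H3K9me3 peptide was read by AlphaScreen. Buffer was PBS pH 7.4 with 0.01% Tween-20. Incubations ran 30 min at room temperature, with 10 ug/mL donor/acceptor beads.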
PLK1 PBD block – PLK1 (human) polo-box domain binding inhibition | Plk1 PBD binding of FITC phosphopeptide, fluorescence polarization | 2.8% of 360,000 active | Potency, µM, for the others: max response, negative = inhibition, most hits filed as inhibitors | P53350; further: potency means the concentration at half of the fitted maximal effect; series mostly up to about 57 µM; on the % scale 0 is the no-effect control and ±100 the full control effect; nearly all actives have a fitted effect of over 65% in size
KAT2A inh – inhibitors of human GCN5L2 histone acetyltransferase; Q92830; GCN5L2 HAT assay, ThioGlo1 CoA-SH fluorescence; Potency, µM (highest dose often 58.9 µM), inactives show top-dose activity change, negative = inhibition, hits mostly inhibitors; 0.21% of 390,000 active; AID 504327; further: potency means the concentration at half of the fitted maximal effect; on the % scale 0 is the no-effect control and ±100 the full control effect
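Free CoA generated was detected with ThioGlo1 (50uM) fluorescence at Ex340nm/Em540nm, read immediately and after 20 min at room temperature. Enzyme, 20 nM in HEPES pH 7.5 buffer, saw compounds 15 min before adding 75uM H3(1-25) peptide and 70uM acetyl-CoA.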
PI5P4K alpha inh – blocks human PI5P4K alpha kinase activity; PI5P4Kalpha enzyme, ADP-Glo luminescence, 60 min; hits give low values; 1.2% of 330,000 active; P48426; max response, %; active means max response of -50% or lower; inconclusive means between -30% and -50%; inactive means -30% or higher; further: value at the top dose of about 77 µM; on the % scale 0 is the no-effect control and ±100 the full control effect
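Quantitative HTS of the MLSMR library against PI5P4Kalpha with substrate. ATP added last at 5 microM final; room temperature, 60 minutes. Remaining ATP depleted, ADP converted and read as luminescence.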
JMJD2A Tudor inh – JMJD2A Tudor domain (human) inhibition; Potency, µM (series often up to 114 µM), for the others: top-dose activity change, negative = inhibition, usual class: inhibitors; 4.4% of 390,000 active; AlphaScreen JMJD2A-Tudor / H3K4me3 peptide binding; O75164; further: potency means the concentration at half of the fitted maximal effect; on the % scale 0 is the no-effect control and ±100 the full control effect; nearly all actives have a fitted effect of over 50% in size
Target sequence (O75164 whole entry, looked up, the tested form may be a part): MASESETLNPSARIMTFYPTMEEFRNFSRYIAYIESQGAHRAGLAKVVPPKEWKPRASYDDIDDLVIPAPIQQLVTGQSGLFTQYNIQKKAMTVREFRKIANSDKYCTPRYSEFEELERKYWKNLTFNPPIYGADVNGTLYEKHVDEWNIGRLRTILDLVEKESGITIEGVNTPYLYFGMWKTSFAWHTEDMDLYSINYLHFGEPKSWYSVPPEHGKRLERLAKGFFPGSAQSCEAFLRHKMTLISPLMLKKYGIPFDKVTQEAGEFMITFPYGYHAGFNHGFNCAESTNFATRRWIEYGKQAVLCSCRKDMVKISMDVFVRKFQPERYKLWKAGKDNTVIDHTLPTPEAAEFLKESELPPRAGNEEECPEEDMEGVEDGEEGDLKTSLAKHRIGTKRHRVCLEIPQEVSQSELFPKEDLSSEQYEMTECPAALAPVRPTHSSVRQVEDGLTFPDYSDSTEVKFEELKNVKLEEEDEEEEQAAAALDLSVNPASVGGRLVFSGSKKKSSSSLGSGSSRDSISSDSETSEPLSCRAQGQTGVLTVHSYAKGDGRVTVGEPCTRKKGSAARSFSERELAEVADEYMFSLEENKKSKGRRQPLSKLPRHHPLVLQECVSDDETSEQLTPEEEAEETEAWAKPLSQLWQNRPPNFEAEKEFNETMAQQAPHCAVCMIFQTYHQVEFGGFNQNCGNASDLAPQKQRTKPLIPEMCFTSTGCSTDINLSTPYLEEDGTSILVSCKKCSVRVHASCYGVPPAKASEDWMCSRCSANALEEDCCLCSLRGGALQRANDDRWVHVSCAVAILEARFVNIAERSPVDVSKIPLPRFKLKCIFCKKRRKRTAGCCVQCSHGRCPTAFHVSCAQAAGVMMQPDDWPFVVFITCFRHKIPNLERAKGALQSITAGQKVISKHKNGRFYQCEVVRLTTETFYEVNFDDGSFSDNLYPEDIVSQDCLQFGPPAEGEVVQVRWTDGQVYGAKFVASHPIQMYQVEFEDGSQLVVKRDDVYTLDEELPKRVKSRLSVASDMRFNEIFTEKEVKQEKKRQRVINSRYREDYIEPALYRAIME
An asterisk follows results filed as active; ? = inconclusive; / = no result given; [ ] = remark or other dose. A selection: hits, their analogues and other compounds. The true share with any hit is near 7%. Unless noted, the call rests on the fitted dose curve; in most records, active means well fitted curve in the direction sought with a large enough effect; inconclusive means small, poorly fitted or top-dose-only effect, or another doubt; inactive means no such curve, though single readings can be large; an effect the other way counts as inactive or inconclusive.

SMILES	BAZ2B block	HP1b chromo inh	PLK1 PBD block	KAT2A inh	PI5P4K alpha inh	JMJD2A Tudor inh
CC1(C)C2CCC(C2)C1(C)NC(=O)CNCc1cccs1 (stereo unspecified)	/	?	-8%	-6%	-6	25µM*
COc1ccc(NC(=O)C2CCC(CNS(=O)(=O)c3csc(C(N)=O)c3)CC2)cc1 (stereo unspecified)	-11%	21%	/	31%	/	-5%
COc1ccc(CCN(C)C(=O)C2CCN(Cc3cccc(OC)c3OC)CC2)cc1OC	?	-16%	-3%	-10%	1	3.2µM*
COc1cccc(Cn2nnc(C(=O)Nc3cc(C)ccc3OC)c2N)c1	-2%	5%	27µM*	-4%	-3	?
CC(C)C1=CC(=Nc2ccc(S(N)(=O)=O)cc2)C=C(C(C)C)C1=O	45µM*	?	-7%	-19%	4	56µM*
COC(=O)c1sc2cccc(F)c2c1S(=O)(=O)N1CCN(c2cccc(C)c2)C(C)C1 (stereo unspecified)	-35%	33%	/	-4%	/	-29%
OC(COc1ccccc1Br)CN1CCNCC1 (stereo unspecified)	2%	25%	-4%	-6%	17	-13%
CC(=O)N(Cc1ccccc1)Cc1nc2sc(C)c(C)c2c(=O)[nH]1	-11%	-12%	-1%	-2%	7	-1%
COc1ccc(/C=C(\NC(=O)c2ccc(C)cc2)C(=O)NCCCn2ccnc2)cc1	50µM*	23%	-4%	-1%	-2	-18%
CCSC1(SCC)N=C(N)C2(C#N)C(c3ccc(OC)c(OC)c3OC)C12C#N (stereo unspecified)	-30%	51%	13µM*	19%	-5	-18%
O=c1c2ccccc2sn1-c1ccc(Cl)cc1Cl	/	/	2.7µM*	/	-105*	/
CCOC(=O)c1ccc(CC(=O)c2ccc(O)c(O)c2O)o1	32µM*	?	?	-12%	?	-100%
CCN(CC)CCC(c1ccc(N(C)C)cc1)c1c(OC)cc(OC)c2c1OC(=O)CC2c1ccc(OC)cc1 (stereo unspecified)	/	?	/	/	/	16µM*
Cn1c(CNC(=O)c2ccccc2)nnc1SCC(=O)Nc1nccs1	-12%	-12%	3.4µM*	-4%	?	11µM*
COc1ccc(NC(=O)c2ccc(N3C(=O)C4CC=C(Cl)CC4C3=O)cc2)cc1 (stereo unspecified)	?	48%	0%	-4%	-51*	-19%
C=CCNc1oc(-c2cccc3ccccc23)nc1C#N	?	-17%	1%	-13%	/	-7%
Cc1ccccc1Nc1scc(-c2ccc(Cl)cc2)[n+]1-c1ccccc1C	7.9µM*	?	?	-2%	-2	?
Cc1c(C(=O)O)sc(=S)n1-c1ccccc1	-9%	47%	-9%	-6%	-1	-17%
Cc1ccc(NS(=O)(=O)c2cc3c(cc2/C=C/c2ccccc2)NC(=O)CO3)cc1C	/	/	/	/	/	-9%
C[C@@H]1CN([C@@H](C)CO)C(=O)c2cc(N(C)C)ccc2O[C@@H](C)CCCCO[C@@H]1CN(C)S(=O)(=O)c1cccs1	/	/	-16%	/	-3	/
COc1ccccc1N1CCN(C(=O)c2oc3ccccc3c2N)CC1	-37%	-18%	/	-4%	/	?
CCN(CC)c1ccc(S(=O)(=O)Nc2cc(Cl)ccc2Cl)cc1NC(=S)NC(=O)C1CCCC1	-10%	?	9.5µM*	-14%	-21	?
Cc1ccc(Cl)c(OCCCCN2CCC(C)CC2)c1	/	33%	2%	/	3	0%
CC1CC(NC(=O)CC#N)CC(C)(C)C1 (stereo unspecified)	-2%	24%	2%	3%	3	21%
COc1ccc(Cl)c2sc(N3CCN(C(=O)c4ccco4)CC3)nc12	-3%	12%	-4%	2%	-4	-10%
SMILES	BAZ2B block	HP1b chromo inh	PLK1 PBD block	KAT2A inh	PI5P4K alpha inh	JMJD2A Tudor inh
CC(=O)C1=C(C)NC(SCc2cccc([N+](=O)[O-])c2)=C(C#N)C1c1ccco1 (stereo unspecified)	40µM*	-13%	-11%	0%	-2	?
COc1ccc(N2CCN(Cc3cccn3-c3nnc(N4CCN(C5CCCCC5)CC4)s3)CC2)cc1	?	?	/	-3%	/	50µM*
O=C(O)c1ccc2c(c1)C(=O)N(Cc1ccccc1)C2=O	4%	27%	-7%	-1%	-73*	?
Cn1c(N/N=C/c2c[nH]c3ccccc23)nc2ccccc21	32µM*	-37%	-6%	1%	-11	50µM*
CCC(C)n1c(OC)nc2c1c(=O)n(C)c(=O)n2C (stereo unspecified)	-3%	-14%	2.7µM*	13%	-29	11µM*
COc1cc(OC)c(OC)cc1CNC(=O)c1cc(=O)[nH]c2ccccc12	9%	21%	1%	-6%	3	-3%
S=C(NCCN1CCOCC1)N/N=C/c1cccs1	-11%	30%	-8%	-16%	4	-27%
COc1ccc(C(=O)Nc2cc3c(cc2N2CCOCC2)n(C)c(=O)n3C)cc1OC	?	37%	1%	-14%	-6	-20%
O=C(CCn1cnnn1)Nc1cc(C(F)(F)F)cc(C(F)(F)F)c1	-1%	36%	/	-3%	/	-6%
Cc1cc(N/N=C/c2c[nH]c3ccccc23)c2ccccc2n1	-35%	10%	-10%	-5%	5	-16%
COC(=O)CSC1=C(C#N)C(=O)NC(c2ccccc2)S1 (stereo unspecified)	50µM*	46%	?	35µM*	-56*	?
C/C=C/c1ccc(OCCCNC2CCCC2)c(OC)c1	?	?	-2%	-1%	-1	7.9µM*
O=C(Nc1ccccc1)c1ccc(Nc2c([N+](=O)[O-])cc([N+](=O)[O-])c3ccccc23)cc1	?	20%	-3%	-3%	8	-17%
COc1ccc(C(=O)CSc2nnc(CCc3ccccc3)n2-c2ccccc2)cc1	-1%	17%	1%	-17%	/	56µM*
CC(=O)N(C)c1ccc(C=C2C=Cc3ccccc32)cc1	/	?	?	/	3	79µM*
COc1cccc(CN2C(=O)c3ccccc3C2C(=O)NCCc2ccccc2)c1 (stereo unspecified)	1%	26%	/	1%	/	-10%
CCOC1=NN(c2ncc(C(F)(F)F)cc2Cl)C(=O)C1	-11%	-9%	24µM*	-6%	-3	?
CCn1ccnc1CN(C)Cc1cn(-c2ccc(C)cc2)nc1-c1cccc(C)c1	40µM*	?	10%	3%	1	?
CC1CCN(CCC(=O)Nc2ccc3c(c2)OCCO3)CC1	56µM*	/	/	-2%	/	/
COc1cc(/C=N/N2CCN(c3ccccc3OC)CC2)ccc1OC(C)=O	?	0%	8%	-5%	0	-29%
CC1(C(=O)NCCc2c[nH]c3ccccc23)CCN1CC1CCCCC1 (stereo unspecified)	/	/	1%	/	1	/
